Screening results: PubChem BioAssay, several laboratories
dFosB act: enhances mouse delta FosB homodimer DNA binding; 0.99% of 340,000 active; purified delta FosB, TAMRA-CDK5 oligo fluorescence polarization; percent of positive-control signal above neutral wells; AID 493131; activation, % at 25 µM;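 active means mean activation above about 17%, with every replicate also reaching it, limit read from the data, passing the limit was not always enough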
Target sequence (P13346 whole entry, looked up): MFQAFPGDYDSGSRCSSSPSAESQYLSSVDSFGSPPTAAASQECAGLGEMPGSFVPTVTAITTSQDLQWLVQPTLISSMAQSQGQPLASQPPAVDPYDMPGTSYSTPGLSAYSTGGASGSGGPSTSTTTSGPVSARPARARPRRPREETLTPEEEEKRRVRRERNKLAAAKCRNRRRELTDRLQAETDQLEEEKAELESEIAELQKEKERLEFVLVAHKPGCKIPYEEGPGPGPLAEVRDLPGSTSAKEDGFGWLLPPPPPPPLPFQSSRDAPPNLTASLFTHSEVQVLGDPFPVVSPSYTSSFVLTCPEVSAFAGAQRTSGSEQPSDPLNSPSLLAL
UBC13 inh: human UBC13 polyubiquitination inhibition. P61088. UBC13 polyubiquitin chain formation, TR-FRET. inhibition, % at 20 µM. 0.47% of 330,000 active; in the data active means inhibition above about 45%, passing the limit was not always enough
GRIN3A LBD mod: NR3A (human) ligand-binding domain modulation; NR3A LBD differential scanning fluorimetry, Tm shift; 0% = protein alone, 100% = glycine-bound protein; Tm shift relative to glycine control, % at 25 µM; 2.5% of 340,000 active; AID 1259313;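 active means melting temperature shift of at least 10% of the positive control shift, at one fixed dose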
NALP1 inh: inhibitors of NALP1 inflammasome in yeast | inhibition, % at 10 µM | S. cerevisiae NALP1/ASC/caspase-1 growth, X-gal OD620, 72 h | 0.61% of 280,000 active; in the data active means inhibition mostly above about 24%, no sharp cut-off; inactive means mostly below about 32%
CR mimetic SO: lowers age-related superoxide in aged yeast cells. S. cerevisiae aged cells, superoxide DHE fluorescence; hits give low values. superoxide response (% of plate mean), % at 10 µM. 0.18% of 330,000 active;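 active means superoxide response under a set limit, about three screen SD below normal, cut at about 65% in these data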;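 further: yeast aged for seven days with compound at 30 °C before DHE staining; 100% = average MFI of all compound-treated wells on the plate with controls excluded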
Active calls of the source: *; x = no result given. Sampled rows, rich in hits. Any-hit rate of the full collection: about 4.3%.

SMILES	dFosB act	UBC13 inh	GRIN3A LBD mod	NALP1 inh	CR mimetic SO
CCOC(=O)Nc1sc(C)c(C)c1C(N)=O	0	9	-4	14	92
Cn1c(=O)c2c(ncn2CC(O)CNc2ccc(Br)cc2)n(C)c1=O (stereo not given)	-12	1	23*	-1	97
N#C/C(=C\c1c(N2CCC(C(N)=O)CC2)nc2ccccn2c1=O)C(=O)NC1CCCCC1	-8	-9	2	6	89
O=C(Nc1ccc2c(c1)OCCO2)c1ccc(Cl)c(Cl)c1	5	-9	-1	22	97
Cc1cc(NC(=O)c2ccc(NC(=O)C3CCCO3)cc2)ccc1Br (stereo not given)	-10	-5	11*	25	90
COc1ccc(N(C)S(=O)(=O)c2cccc(C(=O)Nc3ccc(OC)nc3)c2)cc1	x	-3	x	45	85
O=C(O)CN1C(=O)/C(=C/c2ccc(N3CCCCC3)o2)SC1=S	86*	-16	-2	-1	107
CCOC(=O)c1[nH]c(CO)c(C(=O)OCC)c1C	-12	-1	2	17	98
Cc1ccc(C(=O)OCC(=O)c2c[nH]c3ccccc23)cc1S(=O)(=O)N1CCCCC1	-1	-8	25*	20	100
CCCCn1cnc2c(oc3ccccc32)c1=O	-2	3	0	12	114
CC(NC(=O)c1ccccc1NS(C)(=O)=O)c1ccccc1 (stereo not given)	4	17	20*	7	86
COc1ccccc1NC(=O)c1c([N+](=O)[O-])cnn1C	-6	-1	0	-4	100
COc1cccc(CN2CC(C(=O)NCCCn3ccnc3C)CCC2=O)c1 (stereo not given)	-3	4	0	9	107
COc1cc(-c2ccc3c(=O)c4ccccc4sc3c2)cc(OC)c1OC	-1	26	2	x	106
COc1cc(/C=N/c2oc(-c3ccccc3)cc2C#N)ccc1O	2	-84	33*	18	88
CN(C)CCCN(C(=O)c1ccc2c(c1)OCCO2)c1nc2cc3c(cc2s1)OCO3	6	-5	1	29	95
C(=NN=C(NN=Cc1cccs1)NN=Cc1cccs1)c1cccs1	21*	x	-17	x	x
O=C(CSc1ccc(-c2ccccn2)nn1)N1CCCc2ccccc21	-4	-16	1	-2	123
CC(=O)Nc1ccc(-c2csc(Nc3cccc(C)n3)n2)cc1	-9	x	26*	-5	x
CCc1ccc(NC(=O)c2ccccc2NC(=O)C2CCCO2)cc1 (stereo not given)	-6	4	0	43*	113
CC(C)c1ccc(NC(=O)C2=NNC(=O)CC2)cc1	-2	-2	-1	8	94
Brc1ccc(C=Nc2ccc(Nc3ccccc3)cc2)s1	2	x	12*	45	92
Cc1ccc(Nc2nc(-c3ccc(S(=O)(=O)N4CCCC4)cc3)cs2)cc1C	-16	8	8	13	82
COc1cc2c(c(OC)c1OC)-c1ccc(SC)c(=O)cc1C(N)CC2 (stereo not given)	-1	x	0	x	x
CC(=O)Nc1ccc(SCC(=O)NC(=O)c2ccc(S(=O)(=O)N(C)C)cc2)cc1	1	2	0	x	86
SMILES	dFosB act	UBC13 inh	GRIN3A LBD mod	NALP1 inh	CR mimetic SO
CC(=O)c1ccc(NC(=O)COc2ccccc2C(=O)Nc2ccccc2)cc1	-14	16	15*	16	106
CO[C@H]1C=CO[C@@]2(C)Oc3c(C)c(O)c4c(O)c(c5c(c4c3C2=O)NC2(CCN(CC(C)C)CC2)N=5)=NC(=O)C(C)=CC=C[C@H](C)[C@H](O)[C@@H](C)[C@@H](O)[C@@H](C)[C@H](OC(C)=O)[C@@H]1C	x	x	x	8	62*
Cc1c(C(=O)OCc2nc3ccsc3c(=O)[nH]2)oc2ccccc12	-16	-15	4	x	91
CC(C)(C)c1ccc(-c2nc(-c3ccncc3)no2)cc1	-8	10	2	3	100
CCC(CC)c1nnc(NC(=O)c2c(C)nn(Cc3ccccc3Cl)c2C)s1	-15	-3	16*	-7	124
O=C(OCCc1ccccn1)c1cccc([N+](=O)[O-])c1	-7	x	0	x	x
COc1cccc(NC(=O)/C=C/c2ccccc2[N+](=O)[O-])c1	-8	10	27*	38	99
Cc1ccc(C(=O)CC(=O)c2cc(Cl)ccc2O)cc1	-8	2	11*	9	116
COc1cc(OC)cc(C(=O)Nc2ccc(-n3cnnn3)c(C)c2)c1	-4	5	-1	4	92
